Source: PubChem BioAssay (National Center for Advancing Translational Sciences (NCATS))
Sampled rows, rich in hits. Any-hit rate of the full collection: about 2.9%.
S2 tox = reduces viability in counter-screen for ATXN expression inhibitors | S2 cells (HEK-293 line with an ATXN2-luciferase reporter) viability, CellTiter-Fluor protease fluorescence, 24 h | Potency, µM (highest dose often 56.7 µM), actives largely listed as cytotoxic | 400,000 tested, 0.49% active; further: nearly all actives have a fitted effect of over 40% in size
ATXN2 expr inh = ATXN2 expression inhibition | 360,000 tested, 0.72% active | Potency, µM (highest dose often 57 µM), without a hit: at the top dose activity change, negative = inhibition, most hits filed as inhibitors | HEK-293 ATXN2-luciferase reporter, luminescence, 24 h; further: on the % scale 0 is the no-effect control and ±100 the full control effect; nearly all actives have a fitted effect of over 55% in size
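ATXN2-luciferase reporter cells (luciferase flanked by upstream and downstream ATXN2 gene portions) were treated 24 h at 37 °C with compounds at up to 57 uM. SteadyGlo luminescence gave expression; GF-AFC fluorescence gave viability.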
Nrf2 inh = blocks Nrf2 signaling; A549 ARE-Fluc reporter, luciferase luminescence, 18-24 h; Potency, µM (top dose mostly 46 µM), inactives show at the top dose activity change, negative = inhibition, hits mostly inhibitors; 360,000 tested, 2.1% active; AID 504444; further: on the % scale 0 is the no-effect control and ±100 the full control effect; nearly all actives have a fitted effect of over 60% in size
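A549 ARE_Fluc cells, 5000/well, 5% FBS OPTI-MEM; compounds in dose-response, 18-24 h at 37 °C/5% CO2; CellTiter-Fluor viability read (Ex 405/Em 525), then BugLite luciferase luminescence = Nrf2 activity.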
Nrf2 ARE act = activators of Nrf2 (ARE) signaling | AREc32 ARE-luciferase reporter (MCF7-derived line), luminescence, 24 h | Potency, µM (series often up to 46.1 µM), for inactives: at the highest dose activation, usual class: activators | 410,000 tested, 0.31% active; further: % of control where 0% means no effect; nearly all actives have a fitted effect of over 65% in size
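Luciferase luminescence (Steady-Glo, 30 min at room temperature) served as the read-out of ARE activation in AREc32 cells treated with compounds for 24 hr at 37 deg C.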
A549 viability = kills or reduces viability of A549 cells in Nrf2 counter-screen; A549 ARE-Fluc cells, CellTiter-Fluor viability, 18-24 h; Potency, µM (titrated, usually from 46 µM), inactives show at the top dose activity change, negative = cytotoxicity, usual class: inhibitors; 390,000 tested, 0.16% active; further: on the % scale 0 is the no-effect control and ±100 the full control effect
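Cytotoxicity counterscreen: CellTiter-Fluor fluorescence was measured in A549 ARE_Fluc cells after 18-24 h of compound exposure in a concentration series. The subsequent BugLite luminescent read reports ARE-luciferase activity.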
* marks the source's active call; other numbers are inactive results; i = inactive; ? = inconclusive; nt = not tested or not shown; ! = not confirmed by another sample. The call rests on the fitted dose curve; in most records, active means well fitted curve in the direction sought with a large enough effect; inconclusive means small, poorly fitted or top-dose-only effect, or another doubt; inactive means no such curve, though single readings can be large; an effect the other way counts as inactive or inconclusive. Potency means the concentration at half of the fitted maximal effect.

SMILES	S2 tox	ATXN2 expr inh	Nrf2 inh	Nrf2 ARE act	A549 viability
O=C(NCCc1cccs1)c1ccc(Cn2c(SCc3cccc(F)c3)nc3cccnc32)cc1	nt	nt	?	1%	-20%
COc1cc2c(OC(C)=O)c3c(c(-c4ccc5c(c4)OCO5)c2cc1OC)C(=O)OC3	?	-20%	?	17%	?
CS(=O)(=O)c1ncc(Cl)c(C(=O)N2CCN(c3cccc(Cl)c3)CC2)n1	nt	nt	7.3µM*	-6%	18µM*
COc1ccc(C(=O)NCC(c2cccnc2)N2CCN(c3ccccc3)CC2)cc1 (stereo unspecified)	i	2%	?	5%	-28%
CCc1nnc(NC(=O)CSc2nc3c([nH]c4ccccc43)c(=O)n2-c2ccc(F)cc2)s1	i	2%	nt	0%	-2%
COc1ccc([N+](=O)[O-])cc1Nc1c2ccccc2nc2ccccc12	?	?	?	5%	?
Nc1nc2c(ncn2COC(CO)CO)c(=O)[nH]1	i	24µM*!	0%	0%	-3%
CC(C)CN(C(=O)CSc1ccc2c(c1)OCCO2)c1c(N)n(CC(C)C)c(=O)[nH]c1=O	i	-14%	3%	0%	0%
O=C(Nc1ccccc1)c1ccccc1NS(=O)(=O)c1ccc(Cl)s1	?	?	18µM*	2%	?
CCOC(=O)[C@]12CCCC=C1N(Cc1cccc3ccccc13)C(=O)[C@H](CC(=O)NCc1cccc3ccccc13)C2	i	5%	nt	-1%	nt
CCC(=O)NC(c1ccc(C)s1)c1cc(Cl)c2cccnc2c1O (stereo unspecified)	nt	nt	2%	nt	-7%
O=C(CCN1CCN(c2ccccc2)CC1)N/N=C/c1ccccc1O	i	27µM*	?	0%	-6%
COc1ccc(C=NNC(=S)NN=Cc2ccc(OC)c(OC)c2)cc1OC	i	4%	15µM*	12%	4%
Cc1ccc(C)c(NC(=O)CSc2n[nH]c(-c3ccccn3)n2)c1	?	18µM*	13%	3%	-3%
CCCCc1cc2c(=O)c(C(=O)OC)c[nH]c2cc1OCc1ccccc1	i	nt	nt	nt	nt
Cc1nc(NC(=O)c2ccccc2)sc1-c1csc(NCCc2ccccc2)n1	i	-22%	?	3%	-15%
O=C(C1CCC1)N1CCCc2cc(S(=O)(=O)Nc3ccc(F)cc3)ccc21	i	-16%	nt	1%	-11%
OC(COc1ccccc1)CSc1ncn[nH]1 (stereo unspecified)	i	19%	nt	0%	-4%
O=C(C1CCC(CNS(=O)(=O)c2cccs2)CC1)N1CCN(c2ccc(Cl)cc2)CC1 (stereo unspecified)	i	?	8.2µM*	7%	?
Cc1sc(NC(=O)CSc2nnc(-c3ccccc3)o2)c(C#N)c1C	?	-21%	?	3%	-11%
O=C(CCc1c[nH]c2ccccc12)NCc1ccncc1	i	-16%	6%	0%	3%
O=C(/C=C/c1ccccc1Cl)c1ccccc(=O)c1O	?	25µM*	?	?	?
Cn1nnnc1Sc1ncnc2scc(-c3ccccc3C#N)c12	nt	nt	?	nt	-8%
CCC1C(=O)CC2CCN3C(=O)CCC1C23 (stereo unspecified)	nt	nt	4%	nt	0%
Cc1cc(N2CCN(C)CC2)nc2ccc(NC(=O)Nc3cccc(Cl)c3)cc12	nt	?	-18%	4%	?
SMILES	S2 tox	ATXN2 expr inh	Nrf2 inh	Nrf2 ARE act	A549 viability
CC(=O)Nc1cccc(NC(=O)c2cc(-c3cccnc3)nc3ccc(Br)cc23)c1	i	-30%	12µM*	0%	?
CCn1c2ccccc2c2cc(/C=C(/C#N)C(N)=S)ccc21	?	3.5µM*	-12%	7%	-3%
Cn1nc(C(=O)Nc2cccc(Cl)c2)cc1C(=O)Nc1cccc(Cl)c1	?	-39%	13µM*	0%	?
CCc1nnc(NC(=O)c2nc(S(=O)(=O)Cc3ccc(C)cc3)ncc2Cl)s1	nt	?	21µM*!	2%	?
CN(C)CCCn1cnc2c(c1=N)C(c1ccccc1)c1ccc3ccccc3c1O2 (stereo unspecified)	?	nt	11%	-4%	8%
C[C@@H](/C=C/c1ccc2ccccc2c1)C1COC(=O)C[C@H]1O (stereo partly specified)	nt	nt	-5%	nt	0%
